Reference: PubChem BioAssay (NCI)
This is part of a sample that, as a whole, favours compounds with a hit. Of some 83,000 tested, about 20% had one in any assay.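 Results are percent growth after 48 hours of single-concentration exposure. 100 means growth as in untreated cells, lower positive values show inhibition; negative values down to -100 show cell death.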 The source made the active and inactive calls. How the source made its calls: active means growth percent below 10; inactive means the rest.

Assays:
Assay in all cases: NCI-60 one-dose screen, 48 h (100 = growth as untreated, 0 = no growth, -100 = all killed)
Settings in all cases: 10 µM unless noted
SR leukemia = system: SR leukemia
RPMI-8226 leukemia = system: RPMI-8226 leukemia
OVCAR-8 ovarian = system: OVCAR-8 ovarian
OVCAR-5 ovarian = system: OVCAR-5 ovarian
OVCAR-4 ovarian = system: OVCAR-4 ovarian
SK-OV-3 ovarian = system: SK-OV-3 ovarian
IGROV1 ovarian = system: IGROV1 ovarian
OVCAR-3 ovarian = system: OVCAR-3 ovarian
HS 578T breast = system: HS 578T breast
NCI/ADR-RES ovarian = system: NCI/ADR-RES ovarian

Measured: growth

O=C(Nc1cccnc1Nc1ccc(Cl)cc1)c1cn(Cc2ccc(F)cc2)nn1
inactive: SR leukemia 106% | RPMI-8226 leukemia 85% | OVCAR-8 ovarian 96.2% | OVCAR-5 ovarian 105% | OVCAR-4 ovarian 89.8% | SK-OV-3 ovarian 108% | IGROV1 ovarian 107% | OVCAR-3 ovarian 107% | HS 578T breast 93.2% | NCI/ADR-RES ovarian 96.2%

Cc1c(Cl)cccc1C(=O)Nc1nc2c(s1)CN(C(=O)Nc1cccc(C(F)(F)F)c1)CC2
active: RPMI-8226 leukemia 7.93% | OVCAR-3 ovarian -11.8% | NCI/ADR-RES ovarian -27.2%
inactive: SR leukemia 13.5% | OVCAR-8 ovarian 14.8% | OVCAR-5 ovarian 37% | OVCAR-4 ovarian 28.8% | SK-OV-3 ovarian 34.1% | IGROV1 ovarian 22.6% | HS 578T breast 30.4%

COc1cc(-c2nc(NC(C)=O)sc2-c2ccnc(NCCNS(=O)(=O)c3ccccc3)n2)ccc1Cl
inactive: SR leukemia 13.1% | RPMI-8226 leukemia 13.8% | OVCAR-8 ovarian 37.6% | OVCAR-5 ovarian 84.9% | OVCAR-4 ovarian 61.6% | SK-OV-3 ovarian 26.9% | IGROV1 ovarian 51.6% | OVCAR-3 ovarian 25.7% | HS 578T breast 27.3% | NCI/ADR-RES ovarian 93.2%

C[C@@H]1CC[C@@]2(OC1)O[C@H]1C[C@H]3[C@@H]4CC=C5C[C@@H](O[C@@H]6O[C@H](CO)[C@@H](O[C@@H]7O[C@@H](CO)[C@H](O)[C@H]7O)[C@H](O)[C@H]6O[C@@H]6O[C@@H](C)[C@H](O)[C@@H](O)[C@H]6O)CC[C@]5(C)[C@H]4CC[C@]3(C)[C@H]1[C@@H]2C
active: SR leukemia -58.5% | RPMI-8226 leukemia -60.1% | OVCAR-8 ovarian -91.2% | OVCAR-5 ovarian -87.7% | OVCAR-4 ovarian -90% | SK-OV-3 ovarian -36.4% | IGROV1 ovarian -84.2% | OVCAR-3 ovarian -90.2% | HS 578T breast -47.9% | NCI/ADR-RES ovarian -85.6%

O=C(OC[C@@H]1CO1)c1cccc2c(=O)c3ccccc3[nH]c12
active: SR leukemia 9.87% | RPMI-8226 leukemia -11.7% | OVCAR-8 ovarian -56% | OVCAR-5 ovarian -21.4% | OVCAR-4 ovarian -27% | SK-OV-3 ovarian -38.5% | IGROV1 ovarian -13.7% | OVCAR-3 ovarian -25.7% | HS 578T breast -21.5% | NCI/ADR-RES ovarian -16.3%

CCN(CC)c1ccc(/C=N/NC(=O)c2ccc(Nc3ccnc(C(F)(F)F)c3)cc2)c(O)c1
inactive: SR leukemia 153% | RPMI-8226 leukemia 20% | OVCAR-8 ovarian 44.6% | OVCAR-5 ovarian 32.5% | OVCAR-4 ovarian 32.4% | SK-OV-3 ovarian 10.1% | IGROV1 ovarian 39.3% | OVCAR-3 ovarian 44% | HS 578T breast 64.9% | NCI/ADR-RES ovarian 26.3%

COc1ccc(C2C(C#N)=C(N)Oc3c2sc2c(Br)cccc32)cc1 (stereo not given)
inactive: RPMI-8226 leukemia 12.5% | OVCAR-8 ovarian 35.1% | OVCAR-5 ovarian 50.5% | OVCAR-4 ovarian 64.4% | SK-OV-3 ovarian 35.2% | IGROV1 ovarian 42.7% | OVCAR-3 ovarian 10.6% | HS 578T breast 41.8%
active: SR leukemia 8.82% | NCI/ADR-RES ovarian 6.27%

COc1ccc(C2=Nc3c/c(=C\c4c(O)[nH]c5cc(Cl)ccc45)ccc3=N2)cc1
inactive: SR leukemia 17% | RPMI-8226 leukemia 62.8% | OVCAR-8 ovarian 71.9% | OVCAR-5 ovarian 77.5% | OVCAR-4 ovarian 90.8% | SK-OV-3 ovarian 46.4% | IGROV1 ovarian 86.9% | OVCAR-3 ovarian 27% | HS 578T breast 81.7% | NCI/ADR-RES ovarian 56.4%

O=c1[nH]c(-c2ccc(Cl)cc2)cn1-c1ccc(-n2cc(-c3ccc(Cl)cc3)[nH]c2=O)cc1
inactive: SR leukemia 98% | RPMI-8226 leukemia 123% | OVCAR-8 ovarian 92% | OVCAR-5 ovarian 104% | OVCAR-4 ovarian 98.5% | SK-OV-3 ovarian 97.5% | IGROV1 ovarian 102% | OVCAR-3 ovarian 109% | HS 578T breast 102% | NCI/ADR-RES ovarian 108%

COc1ccccc1NC(=O)c1ccc(/C=C/C(=O)c2nccn2C)cc1
active: SR leukemia -18.2% | RPMI-8226 leukemia -35% | OVCAR-8 ovarian 4.61% | OVCAR-5 ovarian -80.9% | OVCAR-4 ovarian -34.8% | IGROV1 ovarian -56.5% | OVCAR-3 ovarian -90.9% | NCI/ADR-RES ovarian 5.75%
inactive: SK-OV-3 ovarian 15.8% | HS 578T breast 35.5%

CN1CCCc2cc(/C=C3/SC(=S)N(CCc4ccc(O)cc4)C3=O)ccc21
inactive: SR leukemia 32.9% | RPMI-8226 leukemia 49.5% | OVCAR-8 ovarian 96.6% | OVCAR-5 ovarian 108% | OVCAR-4 ovarian 87.2% | SK-OV-3 ovarian 111% | IGROV1 ovarian 76% | OVCAR-3 ovarian 88.2% | HS 578T breast 93.9% | NCI/ADR-RES ovarian 83.3%

CCN(CC)CCOc1nc2c3ccc(Cl)cc3nn2c2ccccc12
active: SR leukemia 5.43% | RPMI-8226 leukemia -8.15%
inactive: OVCAR-8 ovarian 28.6% | OVCAR-5 ovarian 34% | OVCAR-4 ovarian 35.4% | SK-OV-3 ovarian 56% | IGROV1 ovarian 10.1% | OVCAR-3 ovarian 54.6% | HS 578T breast 55.2% | NCI/ADR-RES ovarian 25.3%
